Experimental data as given in PubChem BioAssay AID652154 (Broad Institute, 2013).
Where “and” joins values, the source holds several entries; their conditions need not be identical. Equal entries are not always repeated. Out of some 360,000 compounds screened, about 4,200 (1.2%) were called active. What follows is part of a selection rich in actives, with near analogues and random picks from the rest. Unmarked numbers belong to inactive results.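 The calls were made as follows: active = mean replicate inhibition at least 60% with every replicate also reaching 60%; inconclusive = only one of the two criteria is met; inactive = mean below 60% and not all replicates reaching 60%.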

Test: inhibitors of PAX8-driven TPO luciferase reporter, primary screen, RMG-I cells, single concentration (AID 652154);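 also: luciferase light reporting Pax8 driven TPO promoter activity; plate controls were median of neutral control wells for no effect and mitoxantrone controls for full effect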
Conditions: SteadyGlo, 24 h, at 12.6 µM, hits give high values

Row | Structure (SMILES) | inhibition
1 | O=C(Cc1ccncc1)N1CCCCN2[C@@H](CO)[C@H](c3ccc(-c4ccncc4)cc3)[C@@H]2C1 | 6.85%
2 | O=C(Cc1ccccn1)N1CCCCN2[C@H](C1)[C@H](c1ccc(-c3ccccc3F)cc1)[C@@H]2CO | 19.2%
3 | COc1cc(OC)cc(C(=O)NCCN2CCC3(CC2)C(=O)NCN3c2ccccc2)c1 | -21.4%
4 | COc1cccc(-c2ccc3n(c2=O)C[C@@H]2[C@@H](CO)[C@H](C(=O)O)[C@H]3N2C(=O)c2cnccn2)c1 | 1.83%
5 | COC(=O)[C@@H]1[C@@H](CO)[C@@H]2Cn3c(ccc(-c4cccc(C(=O)N(C)C)c4)c3=O)[C@H]1N2C(=O)NC(C)C | -0.877%
6 | O=C(Cc1ccccc1)N1CCCCN2[C@H](CO)[C@H](c3ccc(C#Cc4ccccc4)cc3)[C@H]2C1 | 0.0955%
7 | C/C=C/c1ccc(C2[C@@H]3CN(S(C)(=O)=O)C[C@H]2N3)cc1 (stereo not given in full) | 9.75%
8 | COC(=O)[C@@H]1[C@@H](CO)[C@@H]2Cn3c(ccc(-c4ccc(F)cc4)c3=O)[C@H]1N2C(C)=O | -4.95%
9 | COc1ccc(-n2nnnc2C(c2cccc3ccccc23)N2CCC(n3c(=O)[nH]c4ccccc43)CC2)cc1 (stereo not given) | 63.7% (active)
10 | COc1cccc(C(c2nnnn2-c2ccc3c(c2)OCCO3)N2CCC3(CC2)C(=O)NCN3c2ccccc2)c1OC (stereo not given) | -8.19%
11 | O=C(O)[C@H]1[C@H](CO)[C@H]2Cn3c(ccc(-c4ccccc4)c3=O)[C@@H]1N2S(=O)(=O)c1ccccc1F | -5.43%
12 | CC1=CC(=Cc2sc3ccccc3[n+]2C)C=C(C)O1 | 74.9% (active)
13 | CCOC(=O)[C@]12Cc3ccccc3[C@H]1N(C1CCCCC1)C(=O)c1cc(OC)ccc12 | 49.5%
14 | CCCCCCCCCCCCn1ccc(=N)cc1 | 101% (active)
15 | COc1cccc(-c2ccc([C@H]3[C@H]4CN(C(=O)Cc5ccncc5)CCCCN4[C@H]3CO)cc2)c1 | 47.9%
16 | N#Cc1cccc(-c2ccc([C@H]3[C@@H](CO)N4CCCCN(C(=O)Cc5cccnc5)C[C@@H]34)cc2)c1 | -12%
17 | O=C(Cc1ccncc1)N1CCCCN2[C@@H](CO)[C@H](c3ccc(C#CC4(O)CCCC4)cc3)[C@@H]2C1 | -6.83%
18 | CN(C)CC1Oc2ccccc2OC1(O)c1ccccc1 (stereo not given) | 78.4% (active)
19 | CCC(C)(O)C(=O)OC1C(=O)OC2CC3C(C)=CC(=O)C(O)C3(C)C3C4(O)OCC23C1C(C)C4O (stereo not given) | 96.4% (active)
20 | COc1cccc(-c2ccc3n(c2=O)C[C@H]2[C@H](CO)[C@@H](C(=O)O)[C@@H]3N2C(=O)c2cnccn2)c1 | -1.69%
21 | COC(=O)C1=C(c2ccc(F)cc2OCc2ccccc2)C[C@@H]2CC[C@H]1N2C(=O)NCc1ccc(Cl)cc1 | 24.6%
22 | O=c1[nH]c2ccccc2n1C1CCN(C(c2ccccc2)c2nnnn2Cc2ccccc2)CC1 (stereo not given) | 82.1% (active)
23 | CC(=CCOc1ccc2ccc(=O)oc2c1)C1=CC(=O)C(C)(C)O1 | 108% (active)
24 | CCOC(=O)[C@]12Cc3cc(OC)ccc3[C@H]1N(C(C)C)C(=O)c1ccccc12 | -13.7%
25 | COC(=O)C1=C(c2ccccc2OCc2ccccc2)C[C@@H]2CC[C@H]1N2C(=O)NCc1ccc(OC)cc1 | 15%

Row | Structure (SMILES) | inhibition
26 | O=C(Cc1ccccn1)N1CCCCN2[C@@H](CO)[C@@H](c3ccc(C#Cc4ccccc4)cc3)[C@@H]2C1 | 9.59%
27 | O=c1[nH]c2ccccc2n1C1CCN(C(c2ccnc3ccccc23)c2nnnn2Cc2ccccc2)CC1 (stereo not given) | -10.5%
28 | CCOC(=O)[C@@H]1[C@@H]2NC(=O)N[C@@]1(C)Oc1ccccc12 | 8.82% and -6.19%
29 | COC(=O)C1=C(c2ccc(F)cc2OCc2ccccc2)C[C@@H]2CC[C@H]1N2C(=O)NCc1ccc(C(C)(C)C)cc1 | 79% (active)
30 | C/C=C/c1ccc([C@H]2[C@H](CO)N3CCCCN(C(=O)Cc4ccncc4)C[C@@H]23)cc1 | 11.3%
31 | O=C(O)[C@@H]1[C@@H](CO)[C@@H]2Cn3c(ccc(-c4ccccc4F)c3=O)[C@H]1N2C(=O)c1cccnc1 | -13.1%
32 | CS(=O)(=O)N1CCC2CCNC2C1 (stereo not given) | -27.9%
33 | Brc1ccc2c(c1)CNCc1cnnn1-2 | -19.7%
34 | COC(=O)C[C@H]1CC[C@H]2NC[C@@H](O)COC[C@@H]2O1 | 2.02% and -13.9%
35 | COC(=O)C[C@@H]1CC[C@@H]2NC[C@@H](O)COC[C@H]2O1 | 2.66%
36 | OC[C@@H]1[C@H]2c3ccccc3NC[C@H]2N1Cc1cccnc1 | 2.56%
37 | COc1ccc(C#Cc2ccc([C@H]3[C@H](CO)N4CCCCN(C(=O)Cc5ccccc5)C[C@@H]34)cc2)cc1 | -13.5%
38 | CSCCC(c1nnnn1C(C)(C)C)N1CCC(n2c(=O)[nH]c3ccccc32)CC1 (stereo not given) | 32.9%
39 | O=C(Cc1cccnc1)N1CCCCN2[C@@H](CO)[C@H](c3ccc(C#CC4CCCC4)cc3)[C@@H]2C1 | -34.4%
40 | COC(=O)C1=C(c2ccc(OCc3ccccc3)cc2)C[C@@H]2CC[C@H]1N2C(=O)NCc1cccc(F)c1 | 5.35%
41 | C/C=C/c1ccc(C2[C@@H]3CN(Cc4cncnc4)C[C@H]2N3)cc1 (stereo not given in full) | -5.53%
42 | O=S(=O)(c1ccccc1)N1CCC2CCNC2C1 (stereo not given) | -15.4%
43 | O=C(Cc1ccncc1)N1CCCCN2[C@H](CO)[C@@H](c3ccc(C#CC4(O)CCCC4)cc3)[C@H]2C1 | -4.86%
44 | O=C1NCN(c2ccccc2)C12CCN(C(c1cccs1)c1nnnn1C1CCCCC1)CC2 (stereo not given) | -2.94%
45 | COC(=O)[C@H]1[C@H](CO)[C@H]2Cn3c(ccc(-c4cccc(F)c4)c3=O)[C@@H]1N2Cc1ccccc1 | 7.46%
46 | Cc1cc(N2CCNC[C@@H]2C)ccc1N1CC[C@H](O)C1 | 1.43%
47 | O=C(Cc1ccccc1)N1CCCCN2[C@H](C1)[C@H](c1ccc(C#CC3(O)CCCC3)cc1)[C@@H]2CO | 12.4%
48 | COC(=O)C1=C(c2ccc(F)cc2OCc2ccccc2)C[C@@H]2CC[C@H]1N2C(=O)NCc1ccc(OC)c(OC)c1 | 21.7%
49 | CCOc1ccc(-c2cc(C)[n+](CCN(CC)CC)c(-c3ccc(OCC)cc3)c2)cc1 | 87.4% (active)
50 | COC(=O)C1=C(c2ccc(F)cc2OCc2ccccc2)C[C@@H]2CC[C@H]1N2C(=O)NCc1ccc2[nH]ccc2c1 | 89% (active)
